# Test results: the supplement of paper PMC10037445
# In all, about 2,900 compounds were measured (“NF-kB SEAP reporter activity, fold change vs agonist alone”: median about 0.99, highest 2% from about 2.6 on). The sample holds the highest values, similar compounds and a random draw of the others, so the mix is not that of the screen.
# Legend:
# [1] = test system: RAW-Dual; assay: NF-kB SEAP reporter activity, fold change vs agonist alone; cytotoxicity flag (confluency mask): not cytotoxic; higher = enhanced NF-kB activity
# Method in brief: (§1)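 Reporter activity is given as fold change relative to agonist-alone wells. To measure it, 50 nL of library stock was pin-tooled onto RAW-Dual macrophages (50,000 cells/well, DMEM, 384-well plates), a PRR agonist followed 1 h later, and cells stayed at 37 °C, 5% CO2. Twenty hours on, supernatant was assayed for IRF (QuantiLuc luminescence) and NF-κB (QuantiBlue, 620 nm absorbance), and wells under 70% of agonist-control IncuCyte confluency in both mask sets were marked cytotoxic.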
# [2] = test system: RAW-Dual; assay: NF-kB SEAP reporter activity, fold change vs agonist alone; higher = enhanced NF-kB activity
# Method in brief: as §1
# [3] = test system: RAW-Dual; assay: NF-kB SEAP reporter activity, fold change vs agonist alone; cytotoxicity flag (confluency mask): cytotoxic (confluency <70% of control); higher = enhanced NF-kB activity
# Method in brief: as §1
# [4] = agonist: ODN 1826 (TLR9) 0.5 ug/mL
# [5] = agonist: Pam2CSK4 (TLR2/6) 0.1 ug/mL
# [6] = agonist: Pam3CSK4 (TLR2/1) 0.1 ug/mL
# [7] = library stock concentration (final ~1000-fold dilution): 10 mM, cytotoxicity flag (confluency mask): not cytotoxic, agonist: Imiquimod (TLR7) […]
# [8] = library stock concentration (final ~1000-fold dilution): 10 mM, cytotoxicity flag (confluency mask): not cytotoxic, agonist: MPLA (TLR4) […]
# [9] = library stock concentration (final ~1000-fold dilution): 10 mM, cytotoxicity flag (confluency mask): cytotoxic (confluency <70% of control), agonist: Imiquimod (TLR7) […]
# [10] = library stock concentration (final ~1000-fold dilution): 10 mM, cytotoxicity flag (confluency mask): cytotoxic (confluency <70% of control), agonist: MPLA (TLR4) […]
smiles,measurement,setting,value
O=c1[nH]c(=S)[nH]c2nc(-c3ccccc3)c(-c3ccccc3)nc12 (library stock concentration (final ~1000-fold dilution): 10 mM),NF-kB SEAP reporter activity,[1]; agonist: LPS (TLR4) 0.1 ug/mL,0.947
same,NF-kB SEAP reporter activity,[1]; [4],0.854
same,NF-kB SEAP reporter activity,[1]; [5],0.938
same,NF-kB SEAP reporter activity,[1]; [6],0.926
O=c1[nH]c(=S)[nH]c2nc(-c3ccccc3)c(-c3ccccc3)nc12,NF-kB SEAP reporter activity,[2]; [7],0.796
same,NF-kB SEAP reporter activity,[2]; [8],0.977
Br.CCCc1cc(-c2nc(-c3ccc(C)cc3)cs2)ccn1 (library stock concentration (final ~1000-fold dilution): 10 mM),NF-kB SEAP reporter activity,[3]; agonist: LPS (TLR4) 0.1 ug/mL,1.54
same,NF-kB SEAP reporter activity,[3]; [4],1.04
same,NF-kB SEAP reporter activity,[3]; [5],1.07
same,NF-kB SEAP reporter activity,[3]; [6],0.895
Br.CCCc1cc(-c2nc(-c3ccc(C)cc3)cs2)ccn1,NF-kB SEAP reporter activity,[2]; [9],1.1
same,NF-kB SEAP reporter activity,[2]; [10],1.37
Cc1cccc(CN2CCN(C(c3ccccc3)c3ccc(Cl)cc3)CC2)c1.Cl.Cl (stereo not drawn) (library stock concentration (final ~1000-fold dilution): 2 mM),NF-kB SEAP reporter activity,[1]; agonist: LPS (TLR4) 0.1 ug/mL,1.51
same,NF-kB SEAP reporter activity,[1]; [4],0.87
same,NF-kB SEAP reporter activity,[1]; [5],0.931
same,NF-kB SEAP reporter activity,[1]; [6],0.984
Cc1cccc(CN2CCN(C(c3ccccc3)c3ccc(Cl)cc3)CC2)c1.Cl.Cl (stereo not drawn),NF-kB SEAP reporter activity,"[2]; library stock concentration (final ~1000-fold dilution): 2 mM, cytotoxicity flag (confluency mask): not cytotoxic, agonist: Imiquimod (TLR7) […]",0.843
same,NF-kB SEAP reporter activity,"[2]; library stock concentration (final ~1000-fold dilution): 2 mM, cytotoxicity flag (confluency mask): not cytotoxic, agonist: MPLA (TLR4) […]",1.15
Brc1ccc(C2CN3CCSC3=N2)cc1.O=C(O)C(=O)O (stereo not drawn) (library stock concentration (final ~1000-fold dilution): 10 mM),NF-kB SEAP reporter activity,[1]; agonist: LPS (TLR4) 0.1 ug/mL,1.48
same,NF-kB SEAP reporter activity,[1]; [4],0.888
same,NF-kB SEAP reporter activity,[1]; [5],0.956
same,NF-kB SEAP reporter activity,[1]; [6],1.01
Brc1ccc(C2CN3CCSC3=N2)cc1.O=C(O)C(=O)O (stereo not drawn),NF-kB SEAP reporter activity,[2]; [7],0.948
same,NF-kB SEAP reporter activity,[2]; [8],1.01
CC(=N)NCc1cccc(CN)c1.Cl.Cl,NF-kB SEAP reporter activity,[2]; [7],1.08
same,NF-kB SEAP reporter activity,[2]; [8],1.03
CC(=N)NCc1cccc(CN)c1.Cl.Cl (library stock concentration (final ~1000-fold dilution): 10 mM),NF-kB SEAP reporter activity,[1]; agonist: LPS (TLR4) 0.1 ug/mL,0.956
same,NF-kB SEAP reporter activity,[1]; [4],1.03
same,NF-kB SEAP reporter activity,[1]; [5],1.02
same,NF-kB SEAP reporter activity,[1]; [6],0.859
CNC1CCC(c2ccc(Cl)c(Cl)c2)c2ccccc21.Cl (stereo not drawn),NF-kB SEAP reporter activity,[2]; [9],1.64
same,NF-kB SEAP reporter activity,[2]; [10],1.56
CNC1CCC(c2ccc(Cl)c(Cl)c2)c2ccccc21.Cl (stereo not drawn) (library stock concentration (final ~1000-fold dilution): 10 mM),NF-kB SEAP reporter activity,[3]; agonist: LPS (TLR4) 0.1 ug/mL,0.879
same,NF-kB SEAP reporter activity,[3]; [4],0.405
same,NF-kB SEAP reporter activity,[3]; [5],0.42
same,NF-kB SEAP reporter activity,[3]; [6],0.484
CC(C)(C)c1ccc(Cn2nc(-c3ccc(Cl)cc3)cc2C(=O)NO)cc1 (library stock concentration (final ~1000-fold dilution): 10 mM),NF-kB SEAP reporter activity,[1]; agonist: LPS (TLR4) 0.1 ug/mL,1.32
same,NF-kB SEAP reporter activity,[1]; [4],1.24
same,NF-kB SEAP reporter activity,[1]; [5],0.824
same,NF-kB SEAP reporter activity,[1]; [6],0.964
CC(C)(C)c1ccc(Cn2nc(-c3ccc(Cl)cc3)cc2C(=O)NO)cc1,NF-kB SEAP reporter activity,[2]; [7],1.47
same,NF-kB SEAP reporter activity,[2]; [8],1.5
COC1/C=C/OC2(C)Oc3c(C)c(O)c4c(O)c(c(/C=N/N5CCN(C)CC5)c(O)c4c3C2=O)NC(=O)/C(C)=C/C=C/C(C)C(O)C(C)C(O)C(C)C(OC(C)=O)C1C (stereo not drawn) (library stock concentration (final ~1000-fold dilution): 10 mM),NF-kB SEAP reporter activity,[1]; agonist: LPS (TLR4) 0.1 ug/mL,0.987
same,NF-kB SEAP reporter activity,[1]; [4],0.979
same,NF-kB SEAP reporter activity,[1]; [5],0.906
same,NF-kB SEAP reporter activity,[1]; [6],0.892
COC1/C=C/OC2(C)Oc3c(C)c(O)c4c(O)c(c(/C=N/N5CCN(C)CC5)c(O)c4c3C2=O)NC(=O)/C(C)=C/C=C/C(C)C(O)C(C)C(O)C(C)C(OC(C)=O)C1C (stereo not drawn),NF-kB SEAP reporter activity,[2]; [7],0.886
same,NF-kB SEAP reporter activity,[2]; [8],0.877
